Rows were chosen to be rich in hits. Some 4.3% of all compounds tested hit in one or more screens of this group.
GRIN3A LBD mod: modulates the human NR3A ligand-binding domain; hit rate 2.5% among 340,000; AID 1259313; NR3A LBD differential scanning fluorimetry, Tm shift; 0% = protein alone, 100% = glycine-bound protein; Tm shift relative to glycine control, % at 25 µM;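 active = melting temperature shift of at least 10% of the positive control shift, at one fixed dose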
ADAM17 inh: inhibitors of human ADAM17 | inhibition, % at 6.95 µM | AID 720648 | P78536 | hit rate 0.83% among 370,000 | recombinant ADAM17, EDANS/DABCYL FRET peptide cleavage;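 active = inhibition above the mean of compounds lying between control limits plus 3 SD, set per campaign, cut at about 8.5% in these data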;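 note: 0% = DMSO-only wells as the low control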
Target sequence (P78536 215-824 limits assumed): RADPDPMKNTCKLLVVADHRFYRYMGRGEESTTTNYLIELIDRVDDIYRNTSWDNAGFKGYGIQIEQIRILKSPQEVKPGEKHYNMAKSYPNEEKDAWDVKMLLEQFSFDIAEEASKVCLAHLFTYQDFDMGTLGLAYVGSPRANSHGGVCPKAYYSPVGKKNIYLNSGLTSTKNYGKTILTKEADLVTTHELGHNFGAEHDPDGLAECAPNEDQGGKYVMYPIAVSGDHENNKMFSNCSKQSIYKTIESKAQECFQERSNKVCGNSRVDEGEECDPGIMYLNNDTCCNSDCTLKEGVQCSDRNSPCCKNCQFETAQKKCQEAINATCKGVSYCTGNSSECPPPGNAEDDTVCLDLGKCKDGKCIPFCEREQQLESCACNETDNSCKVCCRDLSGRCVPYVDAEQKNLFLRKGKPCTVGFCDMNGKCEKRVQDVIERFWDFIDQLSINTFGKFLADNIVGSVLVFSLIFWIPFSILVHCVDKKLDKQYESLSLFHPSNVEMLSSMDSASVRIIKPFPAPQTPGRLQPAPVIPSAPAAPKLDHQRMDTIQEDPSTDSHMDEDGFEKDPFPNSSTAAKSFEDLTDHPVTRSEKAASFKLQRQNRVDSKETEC
ADAM10 inh: ADAM10 inhibition, QFRET primary screen | O14672 | recombinant ADAM10, EDANS/DABCYL FRET peptide cleavage, 3 h | inhibition, % at 7 µM | hit rate 0.62% among 370,000;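 active = inhibition above a per-campaign cutoff equal to the mean of compounds falling between control-based bounds plus 3 SD, cut at about 20% in these data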;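 note: 0% = DMSO wells while the 100% control is not disclosed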
sPLA2-III inh: Inhibits HGIII-sPLA2 liposome hydrolysis, primary screen; hit rate 0.56% among 370,000; Q9NZ20; QFRET BODIPY PC-A2 liposome hydrolysis, fluorescence; inhibition, % at 12.2 µM;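 active = inhibition above mean plus 3 SD of compounds lying within the high and low control bounds, cut at about 19% in these data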;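 note: 0% = median of test compound wells and 100% = no enzyme DMSO wells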
FAS-TE inh: blocks the thioesterase domain of human fatty acid synthase; recombinant FAS-TE, OMFH fluorogenic substrate, fluorescence endpoint; inhibition, % at 15 µM; hit rate 0.67% among 360,000; AID 602261;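 active = compounds whose normalised, plate-corrected inhibition of enzyme fluorescence in the single-dose primary screen is 50% or more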;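 note: 0% = DMSO with enzyme and 100% = substrate without enzyme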
FAS-TE inh conf: FAS thioesterase (human) inhibition, confirmation; shares compounds with FAS-TE inh; recombinant FAS-TE, OMFH fluorogenic substrate, fluorescence; inhibition, % at 15 µM; hit rate 45% among 2,300;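 active = compounds inhibiting the enzyme by at least 50% at 15 µM in any one of the replicates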;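 note: 0% = enzyme with DMSO only and 100% = wells lacking enzyme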
Starred values were filed as active, the others as inactive; . = not tested or not shown.

SMILES	GRIN3A LBD mod	ADAM17 inh	ADAM10 inh	sPLA2-III inh	FAS-TE inh	FAS-TE inh conf
Cc1ccc(-c2cc(C(=O)NN=Cc3ccc(-c4ccccc4)cc3)[nH]n2)cc1	.	0	-4	3	.	.
Cn1cnnc1Sc1cc(N2CCN(S(=O)(=O)c3ccc4ccccc4c3)CC2)ccc1[N+](=O)[O-]	-17	4	7	-35	64*	-4
O=C(COc1ccc2c(-c3ccccc3)cc(=O)oc2c1)N[C@@H](Cc1c[nH]c2ccc(O)cc12)C(=O)O	0	-1	-5	-27	74*	70*
COC(=O)/C=C1\SC(=NC(=O)c2cccc(Cl)c2)NC1=O	9	-2	-5	11	-3	.
C/C(=N\Nc1ccc(C(=O)O)cc1)c1ccc2c(c1)Nc1ccccc1S2	6	-9	-31	-15	71*	61*
COC(=O)[C@]12C[C@H](CC(=O)N3CCCC3)C(=O)N(Cc3ccc(Cl)cc3Cl)C1=C[C@H](C(C)(C)C)O[C@@H]2C	.	7	13	4	.	.
O=C(NCc1ccccc1Cl)C1CCC(CNS(=O)(=O)c2cccc3cccnc23)CC1 (configuration not stated)	.	1	1	5	.	.
Cc1ccc2nc3n(c(=O)c2c1)-c1cc2ccccc2cc1C(=O)NC3Cc1ccccc1 (configuration not stated)	.	3	10	-2	91*	2
Cc1ccc2c(c1)-c1c(cnn1CC(=O)NCCc1cccc(F)c1)CO2	.	3	-11	-7	.	.
O=C(O)c1ccc(N/N=C/c2ccc(-c3cc(Cl)ccc3Cl)o2)cc1	-6	-9	-31	-5	81*	84*
Cc1cc(N2CCN(CC(C)(C)O)C[C@@H]2C)ccc1N1CCN(CC(C)(C)O)[C@H](C)C1	.	3	-3	10	.	.
CN1C(=O)/C(=C\c2cc(N=Nc3ccccc3)ccc2O)SC1=S	-2	2	7	5	66*	38*
Cc1cc(=O)oc2cc(OCc3ccc(S(=O)(=O)N4CCOCC4)cc3)ccc12	18*	-17	-39	-3	67*	14
CC(C)C[C@H]1COc2cccc(F)c2S(=O)(=O)N1Cc1cn(Cc2ccc(F)cc2)nn1	.	-2	2	-3	.	.
Cc1cccc(C)c1Cn1c(C)c(C(=O)NCc2ccc([N+](=O)[O-])cc2)sc1=O	.	4	14	-17	61*	62*
CCc1ccc(C(=O)COC(=O)c2cc([N+](=O)[O-])ccc2N2CCOCC2)cc1	0	4	2	-1	80*	80*
CCC(=O)Nc1ccc(C(=O)NNC(=O)c2ccc([N+](=O)[O-])cc2)cc1	0	-4	6	1	7	.
O=C(c1c(Cl)cccc1Cl)N1CCN(c2ncccn2)CC1	-3	-5	-20	-1	-3	.
C/C(=N\NC(=O)c1nnn(-c2nonc2N)c1-c1ccc(Cl)c(Cl)c1)c1ccncc1	-10	-3	2	-19	55*	56*
CCOC(=O)c1ccc(Nc2nc(N3CCOCC3)nc(N3CCOCC3)n2)cc1	0	-3	-10	8	51*	14
CCCCC(=O)Nc1nc(-c2ccc(S(=O)(=O)N3CCOCC3)cc2)cs1	0	-12	-28	-7	88*	91*
CC(C)c1ccc(NC(=O)Cn2c(=O)oc3ccccc32)cc1	0	-2	1	-16	0	.
C[C@H](CO)N1C[C@H](C)[C@@H](CN(C)C(=O)Nc2ccc(C(C)(C)C)cc2)OCc2cn(nn2)CCCC1=O	.	-3	6	1	.	.
CC[C@@H]1C(c2ccccc2)=NN(c2ccc(Br)cc2)[C@H]1C(=O)N1CCOC1=O	9	-67	-249	-12	29	.
CCc1ccc([C@H]2C[C@H]3[C@H]4C(=O)N(c5ccccc5)C(=O)[C@H]4CC(=O)[C@@H]3CN2S(=O)(=O)c2ccc(C)cc2)cc1	.	4	17	-44	74*	13
SMILES	GRIN3A LBD mod	ADAM17 inh	ADAM10 inh	sPLA2-III inh	FAS-TE inh	FAS-TE inh conf
O=C(O)c1ccc(N/N=C/c2ccc(-c3ccc(Cl)cc3Cl)o2)cc1	3	-8	-16	-20	75*	78*
O=C1CCC[C@H]2Cc3nc4cc5c(cc4cc3C[C@]23CCCN13)OCO5	.	-13	-42	1	.	.
CC(C)CC(=O)Nc1nc(-c2ccc(S(=O)(=O)N3CCOCC3)cc2)cs1	0	-7	-14	2	52*	20
CCOC(=O)CCCNC(=O)O[C@@H]1CC[C@@]23CCCN2C(=O)CCC[C@H]3C1	.	-1	2	4	.	.
C=CCN1C(=O)[C@@H](CC(=O)NCCCCc2ccccc2)[C@]2(C(=O)OC)CCCCC=C12	.	2	0	-9	.	.
O=C(COC(=O)C12CC3CC(CC(O)(C3)C1)C2)Nc1ccc(Br)cc1F	0	1	2	-1	3	.
CC(=O)N1CCc2cc(S(=O)(=O)NCCC(=O)N(C)Cc3ccccc3F)ccc21	.	-3	-13	6	.	.
O=C(N/N=C/c1cc(Br)c(O)c(Br)c1O)c1ccc2c(c1)OCCO2	3	-25	-64	19	8	.
CCC/C=C1/CCCOC(C(=O)NCc2ccc(S(C)(=O)=O)cc2)(C(F)(F)F)C1 (configuration not stated)	1	-1	2	1	0	.
CCCOc1ccc(F)cc1-c1cc(C(=O)NCc2ccc(C(F)(F)F)cc2)[nH]n1	.	.	.	.	30	.
O=C(CCc1ccccc1)N[C@H]1[C@@H](OC(=O)c2cccnc2)CCC[C@]12C(=O)N(Cc1ccccc1)c1ccccc12	.	2	-3	9	.	.
Cc1nn(Cc2ccc(F)cc2)c2sc(C(=O)Nc3ccc(N4CCOCC4)cc3N3CCOCC3)cc12	-1	-1	0	-2	52*	26
O=c1[nH]c2cc([N+](=O)[O-])c([N+](=O)[O-])cc2[nH]c1=O	-1	-2	-2	8	66*	73*
O=C1OCc2ccc(NC(=O)c3c(F)cccc3Cl)cc21	0	-3	3	5	-1	.
CC(=O)OCCCNc1cc(Sc2ccc(Cl)cc2)c2nonc2c1[N+](=O)[O-]	-3	3	2	0	62*	25
O=C1NC(Cc2ccccc2)c2nc3ccc(F)cc3c(=O)n2-c2cc3ccccc3cc21 (configuration not stated)	.	1	5	-10	80*	29
